Source: PubChem BioAssay (National Center for Advancing Translational Sciences (NCATS))
LASV entry inh – qHTS for Inhibitors of binding or entry into cells for Lassa Virus; Lassa virus pseudotype entry inhibition, cell reporter; Potency, µM (top dose mostly 37.9 µM), without a hit: at the highest dose activity change, negative = inhibition, actives largely listed as inhibitors; 300,000 compounds, 1.2% hits; calls by dose curve; tested in HEK293 cells; also: potency is read from the fitted curve at half-maximal effect; nearly all actives have a fitted effect of over 50% in size
MARV entry inh – qHTS for inhibitors of binding or entry into cells for Marburg Virus; Marburg virus pseudotyped entry inhibition, cell reporter; Potency, µM (series often up to 37.8 µM), for the others: at the top dose activity change, negative = inhibition, most hits filed as inhibitors; 300,000 compounds, 1.8% hits; calls by dose curve; tested in HEK293 cells; also: potency is read from the fitted curve at half-maximal effect
FMDV antiviral – High Throughput Screening for Foot and Mouth Disease Virus Antivirals; FMDV antiviral cell-based qHTS; 410,000 compounds, 1.2% hits; Potency, µM (titrated, usually from 57.9 µM), inactives show at the top dose activity change, negative = inhibition, most hits filed as inhibitors; calls by dose curve; tested in HEK293T cells; also: read-out not given here; potency is read from the fitted curve at half-maximal effect; nearly all actives have a fitted effect of over 45% in size
HCV inhibitor – qHTS Assay for Inhibitors of Hepatitis C Virus (HCV); Huh7.5.1 HCVcc-Cre infection, luciferase reporter, 44 h; AID 651820, 2012; 340,000 compounds, 3.4% hits; Potency, µM (titrated, usually from 41.8 µM), for the others: at the highest dose activity change, negative = inhibition, actives largely listed as inhibitors; active = well fitted inhibition curve with a large enough effect; inconclusive = small, poorly fitted or top-dose-only effect, or another doubt; inactive = no such curve, though single readings can be large or run the other way; also: potency is read from the fitted curve at half-maximal effect
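Luciferase read-out (15 sec integration) after a 15 min room-temperature substrate step quantifies HCVcc-Cre infection. Cells, 1,000 per well, had compound added 4 h post-plating, then virus at ~0.5 moi, and were cultured 44 h.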
HCMV inh – qHTS Assay for inhibitors of the human cytomegalovirus (HCMV). 410,000 compounds, 4.5% hits. HFF cells, HCMV-luciferase reporter, 72 h; active compounds read low. activity change, negative = inhibition, % at 57.5 µM; in the data active = activity change below about -60%; inconclusive = no clear call, values can overlap the other calls; inactive = above about -39%
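Steps: HFFs plated, 16 h 37C; compounds added; HCMV-luciferase added to MOI 1 PFU/cell; 72 h 37C; OneGlo reagent, 5 min room temperature; luminescence read, normalized to controls.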
* marks the source's active call; other numbers are inactive results; u = inconclusive; x = no result shown; ! = a repeat was not active; [ ] = remark or other dose. An excerpt weighted towards active compounds, which were near 7.9% of everything screened. % is scaled to controls: 0 for no effect and ±100 for the full control effect.

SMILES | LASV entry inh | MARV entry inh | FMDV antiviral | HCV inhibitor | HCMV inh
CC(C)(C)c1ccc(-c2noc(CCC(=O)NCC3CCCO3)n2)cc1 (configuration not stated) | u | u | -21% | u | -72*
CC1(c2cccc(Br)c2)NC(=O)N(CC(=O)Nc2ccc3c(c2)OCO3)C1=O (configuration not stated) | x | x | -19% | -22% | 8
Cc1nc2ccccc2c2oc(C(=O)NCCN3CCCCC3C)cc12 (configuration not stated) | 6% | 21µM* | -21% | u | 5
COCc1c(C(=O)NC2CCCCCC2)cnn1-c1nccc(-c2cc(C)sc2C)n1 | x | x | 50% | x | x
Cc1cccc(N2CCN(C(=O)COc3ccc4ccc(=O)oc4c3)CC2)c1C | x | x | u | 11µM* | u
CC(O)(c1ccccc1)c1nc(-c2ccc(S(C)(=O)=O)cc2)cs1 (configuration not stated) | x | x | -26% | x | -21
OCCC1CN(Cc2cnc(-c3ccc(Cl)cc3)nc2)CCN1C1CCCC1 (configuration not stated) | -5% | u | u | 7.1µM* | u
CC1(c2ccc(Cl)cc2Cl)NC(=O)N(CC(=O)NC2CCCCC2)C1=O (configuration not stated) | -11% | 5% | -18% | u | -1
CC(=O)NC(c1ccc(F)cc1)c1cccnc1 (configuration not stated) | 7% | u | 9% | 5% | 23
CCc1nc2cc(C(=O)N3CCC[C@H]3C(=O)OC)cc(NC(=O)c3ccccc3OC)c2n1C | x | x | -1% | x | x
CCC(C)NC(=O)c1ccc(CN2CCc3ccccc3C2)cc1 (configuration not stated) | x | x | -12% | -13% | 36
COc1ccc(NC(=O)c2cc(-c3ccc(C)o3)nc3ccccc23)cc1OC | -6% | u | -12% | u | 79
CC(C)n1c(O)c(C2c3cc(Cl)ccc3Oc3[nH]c(=O)n(C(C)C)c(=O)c32)c(=O)[nH]c1=O (configuration not stated) | u | u | 3.5µM* | 5µM* | x
Cc1ccc(/C=N/NC(=O)Cc2c(F)cccc2Cl)s1 | x | x | 14% | -20% | -28
O=C(c1ccco1)N1CCN(c2ncnc3c(-c4ccccc4)nsc23)CC1 | u | u | 5% | 22µM* | 119
COc1ccc(-n2ncc3c(N4CCN(c5cc(C)ccc5C)CC4)ncnc32)cc1 | x | 2% | u | 11% | 73
CCn1cc(C(=O)NCCc2ccccc2)c(=O)c2cc(F)c(N3CCN(C)CC3)cc21 | 5% | -2% | 24% | 10µM* | 35
CCOC(=O)c1c(CNCCN(CC)CC)n(C)c2cc(Br)c(OC)cc12 | u | 11µM*! | -26% | u | 4
CCN(CC)CCCNC(=O)C1CCN(S(C)(=O)=O)CC1 | u | x | -6% | x | -16
COC(=O)C(c1ccccc1)(c1cn(C)c2ccccc12)C(Nc1ccc(Cl)cc1)c1ccccc1 (configuration not stated) | x | x | x | x | -27
CCCN1CCN(CCCNC(=O)c2cc3c(s2)-c2ccccc2OC3)CC1 | x | u | 0% | 10µM* | -23
NC[C@@H]1O[C@H](C23CC4CC(CC(C4)C2)C3)Cc2c1ccc(O)c2O | 18µM* | 13µM* | 40µM*! | 6% | u
CCOC(=O)N1CCN(S(=O)(=O)c2ccc(C(=O)N(CCCN(C)C)c3nc4ccc(CC)cc4s3)cc2)CC1 | -42%[46.1 µM] | u | -7% | u | -62*
CCO[C@H]1c2c(ccc3ccc(=O)oc23)OC(C)(C)[C@H]1O | x | x | 1% | 40% | 13
NC(=O)c1cc(S(=O)(=O)Nc2ccc(OC(F)(F)F)cc2)cs1 | x | x | 12% | -29% | -7
SMILES | LASV entry inh | MARV entry inh | FMDV antiviral | HCV inhibitor | HCMV inh
COc1ccc2sc(N(CCCN(C)C)C(=O)c3ccc(S(=O)(=O)N(C)Cc4ccccc4)cc3)nc2c1 | u | u | -24% | 10µM* | -36
Cc1ccc(C(=O)NCC#N)cc1 | -14% | u | -1% | 17% | -4
FC(F)(F)c1ccccc1NC(=S)Nc1cccc(Cl)c1 | 6% | 22%[46.1 µM] | -12% | 24% | -76*
Cc1nc2cc(NCc3nc4ccccc4n3Cc3ccccc3)ccc2n1C | u | 10µM* | -30% | -27% | 14
COc1cc(OC)c2c(-c3cccc(-c4ccc(OC(F)(F)F)cc4)c3)cc(=O)oc2c1 | x | x | -22% | 19% | 15
COc1ccc(-c2cc(C)nc(SCC(=O)c3cccc([N+](=O)[O-])c3)n2)cc1 | 5% | 2% | 10% | 16µM* | 1
CC(C)(C)c1csc(NC(=O)c2ccc(Cl)s2)n1 | u | u | -40% | 8.9µM* | u
CCN(CC)CCNC(=O)c1ccc2c(c1NCCO)C(=O)c1ccccc1C2=O | x | x | -26% | 0.89µM* | -109*
Cc1sc2ncnc(N3CCC(C(=O)NCC(=O)Nc4ccc(F)c(F)c4)CC3)c2c1C | u | u | u | 8.9µM* | -35
CCOC(=O)c1cccc(NC(=O)Nc2ccc(OCC)cc2)c1 | u | u | 11% | u | 36
[O-][N+]1=c2ccc(Nc3ccccc3)cc2=NC12CCCCC2 | u | 2.2µM* | -8% | u | u
Cn1cc(-c2nc3cncnc3n(Cc3ccc(F)cc3)c2=O)c2ccccc21 | x | x | -13% | x | x
O=C(C1CCC(Cn2c(=O)c3sccc3n(Cc3ccc(F)cc3)c2=O)CC1)N1CCOCC1 (configuration not stated) | 21%[46.1 µM] | x | 0% | x | -36
CCN(CC)S(=O)(=O)c1ccc2c(c1)nc(CCC(=O)Nc1cccc(C(F)(F)F)c1)n2CC | u | 11µM* | -10% | u | 7
O=C(Oc1c(CN2CCOCC2)cc(Cl)c2cccnc12)c1ccccc1F | u | u | -16% | u | -85*
c1ccc(-n2cc(CN3CCCC(CN4CCCC4)C3)c(-c3ccc4c(c3)OCO4)n2)cc1 (configuration not stated) | x | x | -8% | 13µM* | u
O[C@H]1C[C@H](c2ccccc2)N(CC2CCCCC2)C[C@H]1n1cc(-c2ccc(F)cc2)nn1 | -35%[46.1 µM] | x | x | x | x
O=C(N/N=C/c1c[nH]c2ccccc12)C1CC1c1ccccc1 (configuration not stated) | 2.8µM* | u | u | u | -17
Cc1ccc([C@@H]2CC(=O)[C@@H]3CN(S(=O)(=O)c4ccc(C)cc4)[C@H](c4ccc(Cl)cc4)C[C@@H]3N2S(=O)(=O)c2ccc(Cl)cc2)cc1 | x | x | -22% | x | -14
CC(=O)c1c(O)n(-c2cccc(Cl)c2)c(=O)[nH]c1=O (tested in a mixture with another compound) | 23% | 6% | -25% | 2% | 6
CC(C)OC(=O)c1cc2c(ccn2C)n1CC(=O)N(Cc1ccccc1)c1ccccc1 | 3.2µM* | 2.5µM* | -21% | u | u
CCCCC(=O)Nc1ccc2c(c1)nc(CCN1CCN(c3ccccn3)CC1)n2C | x | x | -7% | -6% | -81*
O=C(COc1cccc2cccnc12)Nc1cccc(S(=O)(=O)N2CCCC2)c1 | x | x | u | 10µM* | -9
CCN1CCc2c(OCC(=O)N3N=C(c4cccs4)CC3c3ccc(F)cc3)cccc2C1=O (configuration not stated) | 11µM* | u | -24% | 10µM* | -6
COc1cccc(C(=O)Nc2cccc(NC(=O)c3ccccc3Cl)c2)c1 | x | x | -9% | -18% | -97*
O=c1c(-c2ccc(F)cc2)nc2cnc(N3CCOCC3)nc2n1C[C@H]1CCCO1 | x | x | 6% | x | x
Cc1ccc(C)c(N2CCN(S(=O)(=O)c3ccc4c(c3)CCCN4C(=O)C3CCC3)CC2)c1 | -28%[46.1 µM] | x | u | x | -9
Cc1cc(Cl)c(S(=O)(=O)NCC2CCCO2)cc1OCC(=O)NC1CCCCC1 (configuration not stated) | 0% | 3% | 3% | 12% | -93*
O=C1CN(C(=O)COc2ccc(Cl)c(Cl)c2)c2ccccc2N1 | -20% | -2% | -12% | -2% | -66*
